We go through seven compounds from paper PMC5540273 (PLoS ONE, 2017).

Test systems include MYO3B; NDR2; NEK10; NEK11; NEK1; NEK2; NEK3; NEK4; NEK5; NEK6; NEK7; NEK9; NLK; PAK1; PAK2; PAK3.
Settings in all cases: concentration: 1 μM, replicates: in singlicate; n = 1
For the next assay, the system named is T1, NDR1.
T1 construct: gene STK38

Another assay concerns T2, NIK.
T2 construct: gene MAP3K14

Another assay deals with T3, NIM1.
T3 construct: gene MGC42105

A further assay deals with T4, OSR1.
T4 construct: gene OXSR1
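Note: KINOMEscan kinase panel screen.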

For `O=C(NCCNc1ccnc(Nc2ccc(F)cc2)n1)c1cc2ccccc2s1` [GSK1379874], the “%Inh” value with MYO3B worked out at 0%; in the assay with NDR1 it was 0%; in the assay on NDR2 it was 0%; in the assay with NEK10 it was 7%; in the assay with NEK11 it was 0%; in the assay with NEK1, 0%. In addition, the “%Inh” value in the assay on NEK2 came to 0%; in the assay with NEK3, 4%; with NEK4, 0%; in the assay with NEK5 it was 0%; in the assay with NEK6, 0%; in the assay with NEK7, 0%. Also, the “%Inh” value with NEK9 worked out at 16%; in the assay with NIK it was 0%; in the assay with NIM1 it was 33%; in the assay with NLK, 0%; in the assay with OSR1, 12%; with PAK1 it was 6%. For the same compound, the “%Inh” value in the assay on PAK2 and in the assay with PAK3 was 0% each time.
Consider `Cc1cn2c(=O)cc(N3CCOCC3)nc2n1Cc1cccc(Cl)c1Cl` [GSK2334006], for which the “%Inh” value turned out to be 0% with MYO3B; 10% with NDR1; 0% with NDR2; 10% in the assay on NEK10; 0% in the assay with NEK11; 0% with NEK1. In addition, the “%Inh” value in the assay on NEK2 worked out at 14%; in the assay on NEK3, 0%; with NEK4, 4%; in the assay with NEK5 it was 14%; in the assay with NEK6 it was 18%; in the assay on NEK7 it was 0%. The “%Inh” value in the assay with NEK9 came to 8%; with NIK, 0%; in the assay with NIM1, 7%; in the assay with NLK it was 9%; in the assay with OSR1 it was 1%; in the assay with PAK1, 12%. Besides, the “%Inh” value in the assay with PAK2 is reported as 10%; in the assay with PAK3 it was 15%.
Take `Cn1cc(-c2ccc3c(c2)CCN3C(=O)Cc2ccccc2Cl)c2c(N)ncnc21` [GSK2608885]: the “%Inh” value in the assay with MYO3B stood at 33%; in the assay with NDR1, 21%; with NDR2, 0%; in the assay with NEK10 it was 0%; with NEK11, 0%; in the assay with NEK1 it was 0%. The “%Inh” value with NEK2 came to 79%; in the assay with NEK3 it was 0%; with NEK4 it was 5%; in the assay with NEK5, 7%; with NEK6, 3%; in the assay with NEK7, 17%. In addition, the “%Inh” value was found to be 33% in the assay with NEK9; 8% with NIK; 7% in the assay with NIM1; 86% in the assay with NLK; 10% with OSR1; 44% with PAK1. The results for the “%Inh” value with PAK2 and in the assay with PAK3 were 13% and 28%, respectively.
Take `C[C@@H](Oc1cc(-n2cnc3ccc(NC(=O)NC(C)(C)C)cc32)sc1C(N)=O)c1ccccc1Cl` [GSK346294]: the “%Inh” value with MYO3B turned out to be 0%; in the assay with NDR1 it was 17%; in the assay on NDR2, 17%; with NEK10, 0%; in the assay on NEK11, 0%; in the assay with NEK1, 0%. Besides, the “%Inh” value with NEK2 was found to be 5%; in the assay with NEK3 it was 5%; with NEK4, 0%; with NEK5 it was 26%; in the assay on NEK6 it was 0%; in the assay on NEK7, 4%. Also, the “%Inh” value in the assay with NEK9 was 16%; in the assay with NIK, 21%; with NIM1, 19%; in the assay on NLK, 19%; in the assay on OSR1 it was 18%; with PAK1, 15%. For the same compound, the entries for the “%Inh” value in the assay on PAK2 and in the assay with PAK3 were 14% and 15%, respectively.
Take `O=C(NCCCN1CCOCC1)c1cccc(Nc2nccc(Nc3ccc(Oc4ccccc4)cc3)n2)c1` [GW663929]: the “%Inh” value in the assay with MYO3B is reported as 0%; in the assay with NDR1, 40%; with NDR2 it was 41%; with NEK10 it was 0%; in the assay with NEK11, 13%; with NEK1, 11%. Also, the “%Inh” value in the assay with NEK2 is reported as 6%; in the assay on NEK3 it was 5%; in the assay on NEK4 it was 0%; with NEK5 it was 24%; with NEK6 it was 15%; in the assay on NEK7, 28%. Also, the “%Inh” value in the assay on NEK9 came out at 28%; in the assay on NIK it was 3%; with NIM1 it was 28%; in the assay with NLK it was 27%; in the assay with OSR1, 0%; with PAK1 it was 9%. Moreover, the “%Inh” value in the assay on PAK2 is recorded as 15%; in the assay on PAK3, 0%.
Take `COc1ccc(CNC(=O)NC2CCN(c3ccnc(Nc4ccc(OC)cc4)n3)C2)cc1` (centres unmarked) [GSK1379727]: the “%Inh” value in the assay on MYO3B is 0%; in the assay with NDR1, 0%; in the assay on NDR2, 42%; with NEK10 it was 15%; with NEK11, 11%; in the assay on NEK1, 0%. The “%Inh” value in the assay on NEK2 turned out to be 0%; in the assay on NEK3, 8%; in the assay on NEK4 it was 12%; with NEK5, 13%; in the assay on NEK6, 0%; with NEK7 it was 0%. Further, the “%Inh” value in the assay on NEK9 stood at 6%; with NIK it was 17%; in the assay with NIM1 it was 33%; with NLK, 24%; with OSR1, 0%; in the assay with PAK1, 0%. For the same compound, the “%Inh” value in the assay on PAK2 and in the assay on PAK3 was 0% in each case.
Consider `COc1ccc(Nc2ncc(C#N)c(Nc3ccccc3C(N)=O)n2)cc1N1CCN(C)CC1.Cl` [GSK1558669], for which the “%Inh” value in the assay on MYO3B came to 0%; with NDR1, 98.8%; in the assay on NDR2 it was 75%; in the assay with NEK10 it was 94.1%; in the assay on NEK11, 97.5%; with NEK1, 91.6%. In addition, the “%Inh” value in the assay on NEK2 worked out at 99.6%; with NEK3, 93.5%; in the assay on NEK4, 94.7%; in the assay with NEK5 it was 100%; in the assay on NEK6, 99.9%; with NEK7, 97.4%. Further, the “%Inh” value worked out at 98.2% in the assay on NEK9; 96.6% in the assay on NIK; 99.9% in the assay on NIM1; 71% with NLK; 100% in the assay on OSR1; 91.2% in the assay on PAK1. The entries for the “%Inh” value in the assay with PAK2 and with PAK3 were 96.9% and 100%, respectively.
